One test has as its target Albumin (Bos taurus) (UniProt P02769). Nature of the test: compounds binding labelled BSA control protein – biochemical, small-molecule microarray, Alexa647 label, 635/667 nm fluorescence, artefact control for SMM control protein annotation, profiling panel (AID 1118).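 Further: score merges 667 nm emission intensity and signal-to-noise per printed compound spot.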 The note with it: BSA-A647 binding, fluorescence 635 nm, higher = more signal.
Test [1] is described as follows: probe aXIP binding to arrayed compounds – biochemical, NeuroSMM set, 635/667 nm fluorescence, primary screen (AID 1119).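 Further: probe is the protein aXip251-270 applied at 1 µg/mL to compound-printed slides; binding of probe to printed compounds measured as 667 nm fluorescence plus signal to noise.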 As to conditions: small-molecule microarray, higher = more signal, called active from +8 up or from −8 down.
A short description of test [2]: probe aNOTCH3 binding on compound microarray – biochemical, small-molecule microarray, 635/667 nm fluorescence, primary screen (AID 1120).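 Further: probe is a biotin-tagged antibody raised against NOTCH3 rather than NOTCH3 protein; score merges spot fluorescence near 667 nm with spot signal to noise.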 The note with it: higher = more signal.
A short description of test [3]: probe aNOTCH2 binding on compound microarray – biochemical, small-molecule microarray, 635/667 nm fluorescence, primary screen (AID 1121).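 Further: score merges feature fluorescence read at 667 nm with its signal to noise.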 The note with it: higher = more signal.
The target of test [4] is Carbonic anhydrase 2 (Homo sapiens) (UniProt P00918). Nature of the test: compounds binding carbonic anhydrase 2 – biochemical, small-molecule microarray, Alexa647-labelled CAII, profiling panel (AID 1122). As to conditions: CAII-A647 binding fluorescence, higher = more signal.
A short description of test [5]: COS7 lysate on small-molecule microarray, probe aHis, 635 nm (AID 1123).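 Further: z-score combines 667nm fluorescence intensity with signal-to-noise per printed compound spot.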 As to conditions: COS7 cell lysate, fluorescence, higher = more signal.
Test [6] in a line: probe aLAP1 signal on lysate-treated microarray – cell lysate, small-molecule microarray, COS7 lysate, primary screen (AID 1124).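 Further: lysate comes from COS7 cells expressing LAP1 and is applied at 0.3 µg/mL; score merges spot fluorescence near 667 nm with signal-to-noise over triplicate slides.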 As to conditions: probe aLAP1, fluorescence, higher = more signal.
For the next test, the system named is Sam68 (KHDRBS1). Nature of the test: compounds binding KHDRBS1 protein – biochemical, small-molecule microarray, 635 nm fluorescence, primary screen (AID 1125).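 Further: score merges 667 nm channel intensity with signal to noise over triplicate slides.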 As to conditions: higher = more signal.
Test [7] concerns Chordin-like protein 2 (CHRDL2). Nature of the test: compounds binding chordin-like 2 – biochemical, small-molecule microarray, 635 nm fluorescence, primary screen (AID 1126).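 Further: printed compound slides probed with Chrdl2 protein at 4 µg/mL for 1 h at 4 C; score merges 667 nm emission intensity with signal to noise over three replicate slides.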 The note with it: fluorescence 635 nm, higher = more signal.
In test [8] the target is Concanavalin-A (Canavalia ensiformis) (UniProt P02866). Nature of the test: compounds binding concanavalin A lectin – biochemical, small-molecule microarray, Alexa647 label, 635 nm, artefact control for SMM control protein annotation, primary screen (AID 1127).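 Further: z combines 667 nm emission intensity with signal-to-noise across three replicate slides.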 As to conditions: ConA-A647 binding fluorescence, higher = more signal.
Chain of Concanavalin-A (Canavalia ensiformis) (P02866 whole entry, looked up): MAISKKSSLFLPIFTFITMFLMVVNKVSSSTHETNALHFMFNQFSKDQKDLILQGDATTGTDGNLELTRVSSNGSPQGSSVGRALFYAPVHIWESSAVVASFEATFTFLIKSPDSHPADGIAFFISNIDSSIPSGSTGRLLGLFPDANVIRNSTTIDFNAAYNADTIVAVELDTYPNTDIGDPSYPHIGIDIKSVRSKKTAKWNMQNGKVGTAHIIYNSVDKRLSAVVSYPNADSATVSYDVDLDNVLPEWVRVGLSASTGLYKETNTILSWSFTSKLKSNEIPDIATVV
Test [9] can be described thus: compounds binding Alexa647 anti-His antibody – biochemical, small-molecule microarray, 635 nm fluorescence, artefact control for SMM control protein annotation, primary screen (AID 1128).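 Further: score merges feature fluorescence with signal-to-noise for each printed compound spot.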 The note with it: higher = more signal.
Test [10] concerns Human papillomavirus type 1a E7 protein (residues 1-88). Nature of the test: HPV1a E7 small-molecule binders, primary screen, biochemical, small-molecule microarray, residues 1-88, 635 nm (AID 1129). As to conditions: small-molecule microarray binding, fluorescence 635 nm; higher = more signal.
Test [11] concerns the target Focal adhesion kinase 1 (Homo sapiens) (UniProt Q05397). Nature of the test: PTK2 protein binding on printed compound slides – biochemical, small-molecule microarray, 635/667 nm fluorescence, BSA, DTT, primary screen (AID 1130).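 Further: composite of spot emission at 667 nm and signal to noise over triplicate slides.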 The note with it: 635 nm fluorescence, higher = more signal.
Test [12] deals with Fibrinogen (Alexa647-labelled). Nature of the test: Alexa647-fibrinogen binding to printed small molecules – biochemical, small-molecule microarray, 635/667 nm fluorescence, artefact control for SMM control-protein annotation, profiling panel (AID 1131).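 Further: z-score merges 667 nm fluorescence with per-spot signal-to-noise over triplicate slides.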 As to conditions: fibrinogen-A647 binding fluorescence, higher = more signal.
Test [13] has as its target Follistatin (Homo sapiens) (UniProt P19883). Nature of the test: FST protein binding to printed compounds – biochemical, small-molecule microarray, 635/667 nm fluorescence, primary screen (AID 1132). As to conditions: 635 nm fluorescence, higher = more signal.
Test [14] concerns the target Fibroblast growth factor 2 (Homo sapiens) (UniProt P09038). Nature of the test: basic fibroblast growth factor binding to printed compounds – biochemical, small-molecule microarray, 635/667 nm fluorescence, primary screen (AID 1133). The note with it: FGF2, fluorescence 635/667, higher = more signal.
Test [15] in a line: JC-1 mitochondrial potential readout, lung cancer cells – cell-based, A549, JC-1 fluorescence, basal, 24 h, 100 nL, profiling panel (AID 1138).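 Further: A549 lung adenocarcinoma cells under basal conditions with no added stimulus; test concentration not given here.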 As to conditions: higher = more signal.
In a further test the test system is Lefty1. Nature of the test: Lefty1 protein binding to printed compounds – biochemical, small-molecule microarray, 635/667 nm fluorescence, primary screen (AID 1139). As to conditions: fluorescence 635/667, higher = more signal.
Test [16] deals with wheat germ agglutinin (Triticum aestivum), Alexa647-labelled. Nature of the test: Alexa647-WGA lectin binding to printed small molecules – biochemical, small-molecule microarray, 635/667 nm fluorescence, artefact control for SMM control-protein annotation, profiling panel (AID 1140).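 Further: score merges 667 nm feature emission with signal to noise over triplicate slides.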 As to conditions: WGA-A647 binding, 635 nm fluorescence, higher = more signal.
Test [17] addresses Luciferin 4-monooxygenase (Photinus pyralis) (UniProt P08659). Nature of the test: inhibition of purified Photinus pyralis luciferase – biochemical, luminescence, purified enzyme, 2006 set, primary screen (AID 1141).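 Further: cell-free assay with purified firefly luciferase at 100 ng per well in PBS; test concentration not given here.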 As to conditions: purified firefly luciferase, SteadyGlo luminescence, 30 min; higher = more signal, called active from +8 up or from −8 down.

Molecules are shown by their SMILES. Calls of active or inactive are those of the source.

Chain of Fibroblast growth factor 2 (Homo sapiens) (P09038 whole entry, looked up): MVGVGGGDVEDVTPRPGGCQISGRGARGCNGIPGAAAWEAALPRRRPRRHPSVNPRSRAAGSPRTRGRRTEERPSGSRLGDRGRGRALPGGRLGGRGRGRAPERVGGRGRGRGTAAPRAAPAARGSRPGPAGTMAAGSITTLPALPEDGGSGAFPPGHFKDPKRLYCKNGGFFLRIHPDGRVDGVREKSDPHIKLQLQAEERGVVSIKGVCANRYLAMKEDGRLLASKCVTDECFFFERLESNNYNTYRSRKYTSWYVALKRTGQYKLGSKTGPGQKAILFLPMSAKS
Chain of Focal adhesion kinase 1 (Homo sapiens) (Q05397 whole entry, looked up): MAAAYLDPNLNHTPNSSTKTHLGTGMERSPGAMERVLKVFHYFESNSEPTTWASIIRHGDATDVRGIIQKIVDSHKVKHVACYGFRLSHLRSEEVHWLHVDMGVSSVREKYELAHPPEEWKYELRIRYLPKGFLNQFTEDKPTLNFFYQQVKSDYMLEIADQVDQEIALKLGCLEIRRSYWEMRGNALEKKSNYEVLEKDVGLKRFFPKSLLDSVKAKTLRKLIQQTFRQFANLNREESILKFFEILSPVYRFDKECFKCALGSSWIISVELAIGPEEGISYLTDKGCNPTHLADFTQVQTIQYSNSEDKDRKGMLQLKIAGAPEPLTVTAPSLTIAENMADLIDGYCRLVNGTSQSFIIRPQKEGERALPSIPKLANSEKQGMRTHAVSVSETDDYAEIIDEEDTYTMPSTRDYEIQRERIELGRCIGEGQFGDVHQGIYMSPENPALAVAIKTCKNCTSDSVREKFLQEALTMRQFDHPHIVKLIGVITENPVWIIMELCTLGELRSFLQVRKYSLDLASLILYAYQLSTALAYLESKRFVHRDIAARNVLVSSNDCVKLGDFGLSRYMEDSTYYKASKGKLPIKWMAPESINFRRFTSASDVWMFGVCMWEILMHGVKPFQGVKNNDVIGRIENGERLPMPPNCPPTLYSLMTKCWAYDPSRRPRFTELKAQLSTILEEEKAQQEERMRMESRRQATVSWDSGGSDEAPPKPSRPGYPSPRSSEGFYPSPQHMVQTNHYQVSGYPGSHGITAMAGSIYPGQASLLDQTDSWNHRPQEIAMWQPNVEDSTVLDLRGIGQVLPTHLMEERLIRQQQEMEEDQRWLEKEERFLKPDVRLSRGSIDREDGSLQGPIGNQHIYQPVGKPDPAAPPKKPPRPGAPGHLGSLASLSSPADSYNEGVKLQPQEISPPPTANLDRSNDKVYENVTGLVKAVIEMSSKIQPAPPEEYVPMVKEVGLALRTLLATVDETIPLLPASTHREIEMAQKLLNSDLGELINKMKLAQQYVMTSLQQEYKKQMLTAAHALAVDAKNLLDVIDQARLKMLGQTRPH
Chain of Follistatin (Homo sapiens) (P19883 whole entry, looked up): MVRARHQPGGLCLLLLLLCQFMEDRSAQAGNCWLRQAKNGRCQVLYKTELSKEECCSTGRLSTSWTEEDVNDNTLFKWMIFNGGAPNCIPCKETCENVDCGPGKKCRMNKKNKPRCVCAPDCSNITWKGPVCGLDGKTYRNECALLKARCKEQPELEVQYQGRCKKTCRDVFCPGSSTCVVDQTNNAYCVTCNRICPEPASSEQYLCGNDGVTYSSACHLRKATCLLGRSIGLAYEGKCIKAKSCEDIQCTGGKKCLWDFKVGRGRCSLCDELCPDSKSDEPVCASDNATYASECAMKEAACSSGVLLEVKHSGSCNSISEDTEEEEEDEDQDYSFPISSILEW
Chain of Luciferin 4-monooxygenase (Photinus pyralis) (P08659 whole entry, looked up): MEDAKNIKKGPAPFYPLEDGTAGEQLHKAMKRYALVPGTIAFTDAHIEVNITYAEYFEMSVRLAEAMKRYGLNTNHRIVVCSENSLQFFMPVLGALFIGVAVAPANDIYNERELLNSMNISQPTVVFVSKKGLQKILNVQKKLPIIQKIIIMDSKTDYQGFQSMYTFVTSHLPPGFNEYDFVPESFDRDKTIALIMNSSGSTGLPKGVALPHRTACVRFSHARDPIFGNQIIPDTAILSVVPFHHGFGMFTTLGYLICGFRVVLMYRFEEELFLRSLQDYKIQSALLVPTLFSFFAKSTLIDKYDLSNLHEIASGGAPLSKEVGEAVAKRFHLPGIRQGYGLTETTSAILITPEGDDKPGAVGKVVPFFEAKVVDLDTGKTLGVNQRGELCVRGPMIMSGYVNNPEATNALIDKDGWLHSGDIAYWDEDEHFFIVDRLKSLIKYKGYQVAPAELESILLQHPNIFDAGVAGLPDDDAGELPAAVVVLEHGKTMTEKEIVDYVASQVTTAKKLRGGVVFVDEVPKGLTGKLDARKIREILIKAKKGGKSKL
Chain of Albumin (Bos taurus) (P02769 whole entry, looked up): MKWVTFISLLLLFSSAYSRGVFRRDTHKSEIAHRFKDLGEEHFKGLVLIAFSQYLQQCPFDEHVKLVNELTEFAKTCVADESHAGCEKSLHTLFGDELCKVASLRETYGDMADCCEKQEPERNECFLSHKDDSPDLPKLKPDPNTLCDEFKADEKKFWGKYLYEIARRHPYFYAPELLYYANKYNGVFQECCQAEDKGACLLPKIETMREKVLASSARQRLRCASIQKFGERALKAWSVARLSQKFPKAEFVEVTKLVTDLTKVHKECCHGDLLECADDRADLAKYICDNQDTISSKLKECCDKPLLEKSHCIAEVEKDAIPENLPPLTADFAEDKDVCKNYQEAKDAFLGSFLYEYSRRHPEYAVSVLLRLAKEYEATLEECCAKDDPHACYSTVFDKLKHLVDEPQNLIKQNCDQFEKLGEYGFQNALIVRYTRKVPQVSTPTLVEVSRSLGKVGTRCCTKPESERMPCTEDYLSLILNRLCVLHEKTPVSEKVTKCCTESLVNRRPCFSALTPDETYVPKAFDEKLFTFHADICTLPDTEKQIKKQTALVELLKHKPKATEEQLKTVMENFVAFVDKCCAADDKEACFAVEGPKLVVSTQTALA

For the compound `CO[C@H]1COC(=O)[C@H](CCSC)NC(=O)CC=C[C@@H](C)[C@H](OC)COC(=O)[C@@H](OCc2ccccc2)C=C[C@@H]1C`, the composite z-score was -0.798 in the test with Albumin (Bos taurus); -0.043 in test [2]; -0.153 in test [3]; -0.173 in test [4]; -0.919 in [5]; 0.0916 in test [6]. Also, the composite z-score with Sam68 (KHDRBS1) was 0.835; in [7], 1.45; in test [8] it was -0.257; in test [9], 0.657; in test [10], 0.116; in test [11], -0.0918. In addition, the composite z-score in test [12] was -0.84; in test [13], 1.23; in [14], 0.689; in the test with Lefty1, 1.3; in [16], -0.36. For the same compound, the composite Z-score in test [1] was 1.04 (inactive). For the same compound, the z-score was -1.19 in test [15] and 1.28 (inactive) in test [17].
On to `COCC#Cc1ccc([C@@H]2N[C@H](C(=O)O)CC[C@H]2C)cc1`, for which the composite z-score in the test with Albumin (Bos taurus) is -0.202; in test [2], -0.0605; in test [3], -0.144; in test [4] it was -0.148; in test [5], -0.336; in test [6], -0.384. In addition, the composite z-score with Sam68 (KHDRBS1) was -0.377; in test [7], 0.305; in test [8], -0.691; in test [9], -1.01; in test [10], 0.307; in [11] it was 0.547. Further, the composite z-score was -0.426 in test [12]; 0.273 in test [13]; -0.0471 in test [14]; 0.0859 in the test with Lefty1; -0.389 in [16]. Moreover, the composite Z-score in [1] was -0.165 (inactive). Further, the z-score in test [15] was 2.23; in [17], -1.77 (inactive).
Take `C[C@H]1CC[C@H]2C(=O)N[C@H](Cc3ccccc3)C(=O)N2[C@@H]1c1ccccc1`: the composite z-score with Albumin (Bos taurus) was -0.456; in [2], -0.177; in test [3], -0.0811; in test [4] it was -0.0975; in test [5], -0.227; in test [6], -0.306. In addition, the composite z-score in the test with Sam68 (KHDRBS1) was -0.824; in test [7], 0.678; in test [8] it was -0.126; in [9], -0.106; in [10], -0.138; in test [11] it was 0.128. In addition, the composite z-score in test [12] was -0.0797; in [13], 0.187; in test [14], 0.831; in the test on Lefty1 it was 0.426; in test [16], -0.112. Moreover, in test [1], the composite Z-score was 0.418 (inactive). In addition, the z-score in [15] is 0.514; in test [17], -0.854 (inactive).
In the case of `CCCNC(=O)OC[C@H]1O[C@H](CCON=C2C[C@@H](O)[C@@H](O)[C@@H]3[C@@H]4C(=O)N(CC)C(=O)[C@@H]4CC[C@@H]23)C=C[C@@H]1Oc1ccc(OC)cc1`, the composite z-score with Albumin (Bos taurus) is 0.148; in [2], 0.217; in [3], -0.136; in [4] it was 0.575; in [5], 0.572; in [6] it was 0.73. In addition, the composite z-score in the test with Sam68 (KHDRBS1) worked out at 1.32; in [7], 0.929; in [8], 0.728; in test [9] it was 1.44; in test [10] it was 0.94; in test [11] it was 0.158. Also, the composite z-score in [12] came to 0.946; in test [13], 1.14; in [14], 0.622; with Lefty1, 1.3; in [16], 0.697. The composite Z-score in test [1] is -0.477 (inactive). Also, the figures for the z-score in test [15] and in test [17] were -0.517 and 0.321 (inactive), respectively.
Regarding `CC(=O)OC[C@H]1O[C@@H](ON=C(C)CCN2CCCCc3nc(C)c(C)cc32)[C@H](OC(C)=O)[C@@H](OC(C)=O)[C@@H]1OC(C)=O`, the composite z-score in the test with Albumin (Bos taurus) was 0.536; in [2], 0.0282; in test [3], -0.115; in test [4] it was 0.163; in [5], 0.773; in test [6], -0.0796. Besides, the composite z-score in the test on Sam68 (KHDRBS1) is 1.29; in test [7] it was 1.27; in [8] it was 0.289; in test [9] it was 0.914; in [10], 0.329; in [11], -0.0665. Besides, the composite z-score in test [12] stood at 0.736; in [13], 0.89; in test [14], 1.14; in the test with Lefty1, 1.17; in test [16] it was 0.162. The composite Z-score in test [1] was -0.288 (inactive). The z-score in test [15] was -0.66; in test [17], 0.949 (inactive).
Regarding `C=CC[C@@H]1C=C[C@H](Oc2ccc(C)cc2)[C@@H](COC(=O)NCc2cccc3ccccc23)O1`, the composite z-score with Albumin (Bos taurus) is 0.427; in test [2], -0.0328; in test [3], -0.127; in [4], 0.023; in test [5], 0.502; in test [6] it was -0.106. The composite z-score in the test with Sam68 (KHDRBS1) was -0.256; in test [7], 0.338; in test [8], -0.749; in test [9], 1.21; in test [10] it was 0.703; in [11] it was 0.433. Also, the composite z-score in test [12] came out at 0.216; in test [13], 0.285; in [14], 0.07; with Lefty1 it was 0.574; in test [16] it was 0.115. Moreover, the composite Z-score in test [1] is 0.339 (inactive). For the same compound, the z-score is 1.34 in test [15] and -0.0167 (inactive) in [17].

Source of the values: PubChem BioAssay.
